In the library only some 4.1% were active in any assay of this set; here they are far more common.
DAX1 inh-1: DAX1 (NR0B1) inhibition, primary screen. HEK293T StAR-luciferase reporter, SF-1/DAX-1 repression relief. inhibition, % at 6.8 µM. 370,000 compounds, 1.1% hits. AID 652010;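 active = inhibition above the mean over all tested compounds plus 3 SD, cut at about 3.6% in these data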;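 also: 0% = DAX-1 cells with DMSO and 100% = cells lacking DAX-1 with DMSO; higher inhibition means more luminescence from relief of DAX-1 repression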
DAX1 inh-2: NR0B1 (DAX1) inhibition; HEK293 Gal4-DAX1 luciferase reporter, luminescence; inhibition, % at 6.75 µM; 340,000 compounds, 0.99% hits; AID 504766;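 active = inhibition above the mean over all tested compounds plus 3 SD, cut at about 4.2% in these data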;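 also: 0% = DAX1-transfected cells with DMSO and 100% = empty-vector control cells with DMSO; inhibition shows as a rise in luminescence from relieved DAX1 repression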
Target sequence (P51843 207-470 limits assumed): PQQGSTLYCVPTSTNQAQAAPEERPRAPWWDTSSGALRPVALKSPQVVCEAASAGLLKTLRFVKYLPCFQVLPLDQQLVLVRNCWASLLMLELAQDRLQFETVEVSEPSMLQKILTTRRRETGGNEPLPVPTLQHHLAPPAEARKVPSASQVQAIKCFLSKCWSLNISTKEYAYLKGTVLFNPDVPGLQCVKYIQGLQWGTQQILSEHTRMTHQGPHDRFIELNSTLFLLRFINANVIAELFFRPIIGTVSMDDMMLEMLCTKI
hcDAF-12 act: activators of H. contortus DAF-12 nuclear receptor; HEK293 hcDAF-12 lit1-tk-luc reporter, luminescence; 0% DMSO, 100% Δ7-dafachronic acid; 370,000 compounds, 1.4% hits; activation, % at 6.8 µM;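 active = activation above the mean of all tested compounds plus 3 SD, cut at about 5.5% in these data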;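 also: 100% = response to 3 µM Δ7-dafachronic acid high control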
hgDAF-12 ag: activates the H. glycines DAF-12 receptor ligand-binding domain; HEK293 GAL4-hgDAF12 UAS-luciferase reporter, agonist luminescence; normalized to butyrate control; activation, % at 6.8 µM; 370,000 compounds, 1.8% hits;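 active = activation above a cutoff set at the mean of all screened compounds plus 3 SD, cut at about 10% in these data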;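 also: 0% = DMSO wells and 100% = sodium butyrate wells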
ssDAF-12 act: activators of S. stercoralis DAF-12 nuclear receptor; 370,000 compounds, 1% hits; activation, % at 6.8 µM; HEK293 ssDAF-12/GRIP1 lit1-tk-luc reporter, luminescence; % of 3 µM dafachronic acid response; AID 652126;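 active = activation above the mean over all tested compounds plus 3 SD, cut at about 0.9% in these data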;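 also: 0% = DMSO-only wells and 100% = 3 µM delta7-dafachronic acid wells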
DAX1 inh confirm: NR0B1 (human) inhibition, confirmation. shares compounds with DAX1 inh-1. AID 652134. HEK293T StAR-promoter luciferase reporter, SF-1/DAX-1 repression. inhibition, % at 6.8 µM. 2,400 compounds, 87% hits;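 active = inhibition above the average of every tested compound plus 3 SD, cut at about 3.8% in these data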;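 also: 0% = DAX-1 cells with DMSO and 100% = no DAX-1 control cells with DMSO; active compounds raise luminescence by relieving repression of the StAR reporter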
Target sequence (P51843 whole entry, looked up): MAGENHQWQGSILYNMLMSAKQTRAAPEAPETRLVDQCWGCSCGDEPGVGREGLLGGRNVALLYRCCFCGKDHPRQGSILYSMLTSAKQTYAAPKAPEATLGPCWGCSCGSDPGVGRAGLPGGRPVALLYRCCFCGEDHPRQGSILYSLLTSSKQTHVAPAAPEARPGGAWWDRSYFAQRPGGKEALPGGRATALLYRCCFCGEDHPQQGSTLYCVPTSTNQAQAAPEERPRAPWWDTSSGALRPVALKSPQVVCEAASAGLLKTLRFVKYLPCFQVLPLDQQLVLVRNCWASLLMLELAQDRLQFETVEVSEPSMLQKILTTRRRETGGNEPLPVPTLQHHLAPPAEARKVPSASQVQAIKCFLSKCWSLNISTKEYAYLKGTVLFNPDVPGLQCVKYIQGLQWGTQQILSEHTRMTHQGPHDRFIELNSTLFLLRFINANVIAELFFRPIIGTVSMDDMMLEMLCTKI
SF1 mutant ctr: nonselective inhibitor or artifact in SF-1 mutant DAX1 counter-screen; shares compounds with DAX1 inh-1; inhibition, % at 6.8 µM; HEK293 StAR-luciferase, SF-1 AF2 mutant, luminescence; 2,400 compounds, 78% hits; AID 652136;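 active = inhibition above the mean of all tested compounds plus 3 SD, cut at about 3% in these data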;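 also: 0% = DAX-1 transfected cells with DMSO and 100% = cells without DAX-1 with DMSO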
LXR ag: activates human LXR-beta, counter-screen for hcDAF-12 agonists; 3,400 tested, under 10 active; activation, % at 6.8 µM; shares compounds with hcDAF-12 act; AID 743027; HEK293 Gal4-LXR tk-luc reporter, luminescence, 24 h; normalized: DMSO 0%, positive control 100%;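 active = mean percent activation of the reporter above a cutoff set as the average over tested compounds plus their standard deviation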
hcDAF12 conf: confirmation of H. contortus DAF-12 agonists; shares compounds with hcDAF-12 act; HEK293 hcDAF-12 lit1-tk-luc reporter, luminescence; % of Δ7-dafachronic acid response; activation, % at 6.8 µM; 3,400 compounds, 61% hits; AID 743032;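 active = mean activation across triplicate tests above the threshold derived from the earlier primary screen, cut at about 5.5% in these data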;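 also: 0% = DMSO only wells and 100% = 3 µM Δ7-dafachronic acid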
hgDAF12 conf: hgDAF-12 agonism, confirmation assay | 3,300 compounds, 80% hits | HEK293 GAL4-hgDAF12 luciferase reporter, agonist mode; percent of butyrate response | shares compounds with hgDAF-12 ag | activation, % at 6.8 µM;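 active = mean activation over triplicate wells above the hit cutoff derived from the earlier primary screen, cut at about 11% in these data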;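 also: 0% = DMSO low control and 100% = 2 mM sodium butyrate high control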
LXRb DAF12 ctr: LXR-beta agonism as DAF-12 counter-screen. 3,300 tested, under 10 active. shares compounds with hgDAF-12 ag. HEK293 Gal4-LXR luciferase reporter, 24 h. activation, % at 6.8 µM;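 active = mean activation of the triplicate above a set limit carried over from the primary screen, none filed active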
Starred values were filed as active, the others as inactive; · = no result shown.

SMILES	DAX1 inh-1	DAX1 inh-2	hcDAF-12 act	hgDAF-12 ag	ssDAF-12 act	LXR ag	hcDAF12 conf	others
c1ccc2oc(-c3csc(N4CCOCC4)n3)cc2c1	7.7*	0.6	9.3*	18.0*	0.3	1.3	7.8*	DAX1 inh confirm=11.2*;SF1 mutant ctr=3.2*;hgDAF12 conf=15.4*;LXRb DAF12 ctr=0.9
COc1ccccc1OCCNC(=O)c1ccc2c(c1)OCCO2	7.8*	0.9	4.7	16.8*	0.0	·	·	DAX1 inh confirm=8.9*;SF1 mutant ctr=6.0*;hgDAF12 conf=14.1*;LXRb DAF12 ctr=0.6
CCOc1ccc(/C=N/NC(=O)Nc2ccccc2)cc1	6.6*	1.1	5.1	18.5*	-0.6	·	·	DAX1 inh confirm=9.2*;SF1 mutant ctr=5.2*;hgDAF12 conf=19.6*;LXRb DAF12 ctr=0.8
COc1ccc(C(=O)Cn2nnc(-c3ccccc3F)n2)cc1	0.5	1.5	-2.0	1.5	-1.2	·	·
O=C(NCCNc1ccc([N+](=O)[O-])cc1)c1ccccc1Br	-1.2	-0.6	-2.7	-1.3	-0.9	·	·
c1ccc(-c2csc(Nc3ccc4c(c3)OCO4)n2)cc1	22.5*	·	17.2*	21.3*	2.6*	2.3	16.7*	DAX1 inh confirm=14.0*;SF1 mutant ctr=7.8*
CC(=O)Oc1ccc2c(=O)c(-c3nc4ccccc4s3)coc2c1	5.7*	-0.1	6.7*	13.3*	0.4	1.2	9.0*	DAX1 inh confirm=5.7*;SF1 mutant ctr=2.3;hgDAF12 conf=9.2;LXRb DAF12 ctr=0.4
COc1cccc(NC2SC(=O)N(c3ccccc3)C2=O)c1 (configuration not stated)	5.5*	1.3	7.1*	13.8*	0.3	0.5	3.1	hgDAF12 conf=10.9*;LXRb DAF12 ctr=0.3
O=P(CCCCCCCCCP(=O)(c1ccccc1)c1ccccc1)(c1ccccc1)c1ccccc1	-2.0	-2.5	-2.9	-4.0	-1.8	·	·
CCc1ccc2cc3c(cc2n1)C(=O)c1ccccc1-3	9.5*	·	17.2*	20.5*	3.6*	1.6	16.1*	DAX1 inh confirm=10.7*;SF1 mutant ctr=6.4*;hgDAF12 conf=22.6*;LXRb DAF12 ctr=0.8
CC(=O)Oc1ccc(/C=N/NC(=S)Nc2ccccc2)cc1	5.0*	2.7	5.6	17.2*	-0.5	·	·	DAX1 inh confirm=14.8*;SF1 mutant ctr=8.4*;hgDAF12 conf=16.4*;LXRb DAF12 ctr=0.8
CCOC(=O)Nc1ccc2c(c1)N(C(=O)CCN1CCN3CCCC3C1)c1ccccc1CC2 (configuration not stated)	0.6	-1.5	0.2	1.4	-0.9	·	·
Cc1ccc(C2=NNC(C(O)C(O)C(O)C(C)O)S2)cc1 (configuration not stated)	0.9	1.0	-0.2	7.2	-0.8	·	·
COc1ccc(-c2csc(NC(=O)C3COc4ccccc4O3)n2)cc1OC (configuration not stated)	-1.5	-0.7	-3.9	-2.1	-2.3	·	·
COc1ccccc1N=c1oc2cc(O)ccc2cc1C(N)=O	1.3	-1.3	0.3	7.7	-0.8	·	·
Cn1c(CC(=O)Nc2ccccc2)cc2ccccc21	-0.4	0.6	9.9*	9.1	1.0*	0.2	7.6*
c1ccc(CSc2ncnc3c2ncn3C2CCCCO2)cc1 (configuration not stated)	5.1*	3.6	2.2	14.2*	0.1	·	·	DAX1 inh confirm=6.3*;SF1 mutant ctr=3.5*;hgDAF12 conf=12.0*;LXRb DAF12 ctr=0.5
O=C(OCc1nc2ccccc2s1)c1cccs1	5.6*	4.9*	10.1*	17.3*	1.8*	1.3	13.1*	DAX1 inh confirm=14.8*;SF1 mutant ctr=6.3*;hgDAF12 conf=10.9*;LXRb DAF12 ctr=0.4
O=C(Nc1nc(-c2ccccc2)cs1)c1ccco1	1.2	0.6	1.2	8.1	-1.2	·	·
O=C(c1cc(-c2cccc(O)c2)on1)N1CCOCC1	8.0*	0.8	3.6	15.6*	0.9	·	·	DAX1 inh confirm=13.1*;SF1 mutant ctr=7.1*;hgDAF12 conf=12.0*;LXRb DAF12 ctr=0.7
Cn1ccsc1=NC(=O)c1ccc(Cl)cc1	4.6*	1.5	9.4*	13.9*	1.1*	0.7	7.9*	DAX1 inh confirm=8.9*;SF1 mutant ctr=7.7*;hgDAF12 conf=11.7*;LXRb DAF12 ctr=0.4
Cc1c(C(=O)Nc2ccccn2)oc2ccccc12	4.7*	2.7	13.2*	14.0*	3.3*	1.6	17.3*	DAX1 inh confirm=10.7*;SF1 mutant ctr=5.8*;hgDAF12 conf=22.6*;LXRb DAF12 ctr=1.0
C/C(=N\NC(=O)c1ccn(C)n1)c1ccc(NC(=O)C2CCC2)cc1	2.4	1.1	1.6	10.0	-0.4	·	·
CS(=O)(=O)N(CC(=O)Nc1ccccc1C(=O)N1CCOCC1)c1ccc(Cl)cc1	0.0	0.0	0.1	-1.5	-1.3	·	·
Cc1c(N)ccc(-n2nc3ccccc3n2)c1C	0.5	·	0.1	3.9	-0.9	·	·
SMILES	DAX1 inh-1	DAX1 inh-2	hcDAF-12 act	hgDAF-12 ag	ssDAF-12 act	LXR ag	hcDAF12 conf	others
COc1ccc(CC(=O)N/N=C(\C)c2ccc(Br)s2)cc1	0.2	-1.2	-1.0	-1.8	-1.8	·	·
Clc1ccc(OCc2nc3ccccc3[nH]2)cc1	4.7*	1.8	1.5	23.0*	0.0	·	·	DAX1 inh confirm=9.8*;SF1 mutant ctr=9.3*;hgDAF12 conf=10.3;LXRb DAF12 ctr=0.7
COC(=O)[C@]12C[C@H](CC(=O)N3CCCC3)C(=O)N(Cc3ccc4c(c3)OCO4)C1=C[C@H](C(C)C)O[C@@H]2C1CC1	-1.5	·	-3.2	-3.7	-2.0	·	·
C/C(=N/NC(=O)c1ccccn1)c1ccco1	5.5*	-0.2	2.7	13.4*	0.9	·	·	DAX1 inh confirm=8.1*;SF1 mutant ctr=4.0*;hgDAF12 conf=13.2*;LXRb DAF12 ctr=0.6
CC(=O)NCCc1ccc(C(=O)COC(=O)C2CCCCC2)cc1	-1.6	2.2	0.3	5.2	-1.1	·	·
O=C(c1cc(-c2ccccc2)on1)N1CCCC1	6.1*	0.0	4.1	13.6*	1.3*	·	·	DAX1 inh confirm=10.9*;SF1 mutant ctr=4.5*;hgDAF12 conf=15.1*;LXRb DAF12 ctr=0.7
O=C(Nc1ccc(Cl)cn1)c1cc2ccccc2o1	4.8*	2.1	13.5*	14.3*	2.7*	1.4	15.7*	DAX1 inh confirm=14.3*;SF1 mutant ctr=6.8*;hgDAF12 conf=19.7*;LXRb DAF12 ctr=1.1
Cc1ccc(COc2ccc(/C=N/O)cc2)cc1	1.6	5.5*	7.8*	17.2*	1.4*	1.2	7.0*	hgDAF12 conf=17.3*;LXRb DAF12 ctr=0.8
COc1ccc2c(c1)CCC/C2=N\NC(=O)c1ccoc1C	4.6*	3.1	7.6*	24.9*	1.2*	-0.1	0.2	DAX1 inh confirm=5.0*;SF1 mutant ctr=1.3;hgDAF12 conf=4.6;LXRb DAF12 ctr=0.1
O=C(O)c1ccc(N/N=C/c2ccc(-c3ccccc3Cl)o2)cc1	9.2*	-0.8	9.8*	23.8*	1.3*	1.6	11.7*	DAX1 inh confirm=26.1*;SF1 mutant ctr=10.5*;hgDAF12 conf=12.3*;LXRb DAF12 ctr=1.1
CCCC[C@@H]1C(=O)N2N=Cc3cscc3[C@H]2N2N=Cc3cscc3[C@@H]12	0.2	·	-1.2	4.7	-0.6	·	·
